# High-throughput results as filed in PubChem.
# NPSR antagonist: blocks cAMP signaling of the human neuropeptide S receptor; CHO-NPSR cells, cAMP TR-FRET, antagonist mode; Potency, µM (series often up to 38.3 µM), inactives show at the highest dose activity change, negative = inhibition, hits mostly inhibitors; AID 1461; hit rate 1% among 220,000; Q6W5P4; also: nearly all actives have a fitted effect of over 50% in size
# Target sequence (Q6W5P4 whole entry, looked up): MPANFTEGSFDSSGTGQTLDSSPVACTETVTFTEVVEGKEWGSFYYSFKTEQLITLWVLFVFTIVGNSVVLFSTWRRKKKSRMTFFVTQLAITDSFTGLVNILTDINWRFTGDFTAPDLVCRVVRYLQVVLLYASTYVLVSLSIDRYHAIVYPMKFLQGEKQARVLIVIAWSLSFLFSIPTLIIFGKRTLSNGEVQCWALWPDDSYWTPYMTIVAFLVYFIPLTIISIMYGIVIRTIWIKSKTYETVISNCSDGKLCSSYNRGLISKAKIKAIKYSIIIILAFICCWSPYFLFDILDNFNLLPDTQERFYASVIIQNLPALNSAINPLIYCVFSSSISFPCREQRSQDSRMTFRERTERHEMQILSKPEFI
# KinaseGlo FLuc: blocks Kinase-Glo luciferase, a counter-screen artifact. hit rate 0.28% among 200,000. Potency, µM (series often up to 38.3 µM), inactives show at the top dose activity change, negative = inhibition, hits mostly inhibitors. AID 1379. Kinase-Glo luciferase, ATP luminescence, 8 min. Q27757; also: nearly all actives have a fitted effect of over 60% in size
#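 Compounds were added to a substrate mix at pH 7.2 (50 mM imidazole, 10 uM ATP, within the enzyme's linear range), followed by Kinase-Glo detection reagent; luminescence was measured after 8 minutes at ambient temperature.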
# Tau fibril ThT: inhibitors of human tau fibril formation, thioflavin T binding | P10636 | recombinant tau K18 P301L, heparin-induced fibrillization, ThT fluorescence | Potency, µM (series often up to 57.4 µM), for the others: at the highest dose activity, negative = inhibition, usual class: inhibitors | hit rate 2.1% among 270,000 | AID 1460; also: nearly all actives have a fitted effect of over 55% in size
# Target sequence (P10636 561-689 P618L limits assumed): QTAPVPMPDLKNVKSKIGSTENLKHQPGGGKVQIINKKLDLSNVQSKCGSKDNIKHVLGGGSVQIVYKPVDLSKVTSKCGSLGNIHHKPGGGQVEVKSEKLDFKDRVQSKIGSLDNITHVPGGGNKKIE
#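 Heparin-induced (20 uM) aggregation of recombinant human K18 P301L tau, 15 uM unlabeled with 0.24 uM labeled, pH 7 acetate buffer, 6 hr at 37 C with compound. Fibrils quantified by 30 uM ThT fluorescence after 1 hr ambient incubation.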
# Tau fluor counter: counter-screen for tau fibril formation inhibitors; tau K18 P301L (four-repeat tau fragment) Alexa594 fluorescence, heparin fibrillization; Potency, µM (top dose mostly 57.7 µM), for the others: at the highest dose activity change, negative = decrease; hit rate 0.93% among 280,000; AID 1463; also: nearly all actives have a fitted effect of over 55% in size
#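 Human K18 P301L tau (15 uM unlabeled plus 0.24 uM Alexa 594-labeled, final) in 100 mM sodium acetate pH 7 was mixed with compound and 20 uM heparin and incubated 6 hr at 37 C.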
# Tau FP inhib: blocks human tau fibril formation measured by polarization; P10636; K18 P301L tau heparin fibrillization, Alexa594 FP, 6 h; Potency, µM (highest dose often 57.7 µM), for inactives: at the top dose activity, negative = inhibition, usual class: inhibitors; hit rate 0.39% among 280,000; AID 1468; also: nearly all actives have a fitted effect of over 55% in size
#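 Human K18 P301L fragment (15 uM unlabeled plus 0.24 uM Alexa 594-labeled) in 100 mM sodium acetate pH 7 with compound, aggregation induced by 20 uM heparin for 6 hr at 37 C. ThT (30 uM) added for 1 hr, then Alexa 594 FP read.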
# * marks the source's active call; other numbers are inactive results; ? = inconclusive; . = no result shown; [ ] = another dose, or the depositor's remark. The list is not random: actives were taken first. Their share in the collection is about 3.3%. Calls follow the shape of the dose curve; as a rule, active = well fitted curve in the direction sought with a large enough effect; inconclusive = small, poorly fitted or top-dose-only effect, or another doubt; inactive = no such curve, though single readings can be large; an effect the other way counts as inactive or inconclusive. % is scaled to controls: 0 for no effect and ±100 for the full control effect; potency is read from the fitted curve at half-maximal effect.
SMILES,NPSR antagonist,KinaseGlo FLuc,Tau fibril ThT,Tau fluor counter,Tau FP inhib
COC(=O)C1=C(C)N(CCc2ccccc2)C(=O)/C1=C\c1ccco1,-52%,-2%,18µM*,-22%,-10%
COc1ccc(N2CCN(S(=O)(=O)c3ccc4c(c3)CC(C)N4C(C)=O)CC2)cc1 (stereo unspecified),.,.,-3%,-13%,8%
CCOC(=O)CSc1nc2cc(OCC)ccc2cc1C#N,-1%[46.1 µM],-2%,16µM*,-23%,0%
O=C(Nc1ccccc1)Nc1cccc(C(F)(F)F)c1,-16%,1%,1%,-30%,?
O=C1NN(c2ccccc2)C(=O)/C1=C\c1ccccc1OCC(=O)N1CCOCC1,-12%[46.1 µM],-3%,?,-15%,-5%
COc1ccc2c(=O)c3c(=O)n(-c4ccccc4)c(-c4ccc(C)cc4)nc3oc2c1,?,.,-8%,5%,3%
O=C(Cc1ccc(Cl)cc1Cl)Nc1cccc(S(=O)(=O)Nc2ccccc2F)c1,-21%,4%,?,-18%,28µM*
[O-]/C(=C(\C(=S)Nc1cccc2ccccc12)[n+]1ccccc1)c1ccc2c(c1)OCCO2,-15%[46.1 µM],2%,13µM*,?,?
CCc1ccc(NC(=O)CSc2nnc3[nH]c(=O)cc(-c4ccccc4)n23)cc1,.,.,?,-19%,3%
O=[N+]([O-])c1ccc(N2CCCCC2)cc1,9%,.,8.9µM*,-19%,-8%
COc1ccc(-c2cc(C3CCN(c4ccc(C(C)=O)cc4[N+](=O)[O-])CC3)[nH]n2)cc1,-14%[46.1 µM],-7%,3.5µM*,?,-6%
Cc1ccccc1C(=O)Nc1ccc(-c2nc3ccc(C(=O)c4ccccc4)cc3[nH]2)cc1,-23%[46.1 µM],-6%,-5%,?,28µM*
COc1ccc(-c2nc(CS(=O)CC(=O)NCCc3ccccc3)c(C)o2)cc1OC (stereo unspecified),.,.,?,-8%,-8%
C[C@H]1[C@H](C)CC[C@]2(C(=O)O)CC[C@]3(C)C(=CCC4[C@@]5(C)C[C@@H](O)[C@H](O)[C@@](C)(CO)[C@@H]5CC[C@]43C)[C@H]12 (stereo partly specified),.,2%,?,-23%,-1%
O=C(O)C/C(=C\c1ccc(N2CCOCC2)c([N+](=O)[O-])c1)c1nc2ccccc2s1,4%[7.67 µM],.,14µM*,-13%,-2%
O=C(O)CNc1ccc(C(=O)O)cc1,.,-2%[7.66 µM],.,.,.
COc1cc(/C=N/Nc2ccc3ccccc3c2)ccc1OC(=O)c1ccco1,1%,2%,13µM*,13µM*[quencher],-8%
O=C1Nc2ccc([N+](=O)[O-])cc2OC1CCN1CCN(c2ccccc2)CC1 (stereo unspecified),26%,5%,10µM*,-23%,1%
COC(=O)c1sc(=S)sc1C(=O)OC,-2%[46.1 µM],9%,3.2µM*,-19%,?
Oc1ccc(/C=N/NC(=S)N/N=C/c2ccc(O)cc2)cc1,-1%,4.5µM*,13%,10%,2%
CCN1C(=O)/C(=C/C=C2\C=CN(CC)c3ccccc32)SC1=S,3.2µM*,-26%,2.2µM*,?,?
COc1cc(NCCCC(C)N)c2ncccc2c1 (stereo unspecified),-21%[7.67 µM],-6%,25µM*,?,?
CCOc1cccc(C2c3c(oc4ccccc4c3=O)C(=O)N2c2nc(C)c(C(=O)OC)s2)c1 (stereo unspecified),.,.,-1%,-6%,5%
Cc1nc2c(-c3ccc(F)cc3)c(C)nn2c(C)c1CCC(=O)Nc1ccccc1,-19%,.,9%,-8%,-11%
Cn1c(NC(=O)c2ccc(F)cc2)c(-c2ccccn2)c(=O)c2ccccc21,?,.,-12%,-12%,-5%
SMILES,NPSR antagonist,KinaseGlo FLuc,Tau fibril ThT,Tau fluor counter,Tau FP inhib
O=C1CCCCCCC1Sc1ccccc1[N+](=O)[O-] (stereo unspecified),-5%[46.1 µM],-4%,32µM*,-23%,?
COc1ccc(N2CSC3=C(C#N)C(c4cc(OC)c(OC)cc4OC)CC(=O)N3C2)c(OC)c1 (stereo unspecified),-7%[46.1 µM],-2%,8.9µM*,?,13µM*
Cc1cccc(NC(=O)CSc2nnc(-c3ccco3)c(-c3ccco3)n2)c1C,-17%[46.1 µM],-3%,7.9µM*,?,13µM*
O=C(Cc1ccccc1)Nc1sc2c(c1C(=O)Nc1ccccc1)CCCCC2,.,.,-3%,-9%,-11%
COc1ccc(CCNC(=O)c2ccc3c(c2)N(Cc2ccc(Cl)cc2)CCS3)c(OC)c1,.,.,4%,-23%,1%
COc1cc(NC(=O)c2cc3cccc(OC)c3o2)cc(C(=O)Nc2cccc(C(F)(F)F)c2)c1,-15%,.,-5%,?,?
COc1cccc(NC(=O)c2ccc(NC(=O)C(C)C)cc2)c1,-3%,.,-6%,-3%,-3%
COC(=O)c1ccc(NS(=O)(=O)c2ccc3[nH]c4c(c3c2)CCCCC4)cc1,.,.,-1%,4µM*[quencher],?
COc1ccc(-c2nc(-c3ccccn3)ncc2S(C)(=O)=O)cc1,3%,0%,-3%,-1%,-4%
Cc1ccc(O)c(CNc2cccc3cccnc23)c1,16%,-1%,?,14µM*[quencher],3%
O=c1c2ccccc2nc(N/N=C/c2ccc(O)cc2)n1O,-10%[46.1 µM],11µM*,?,-21%,-2%
CC(=O)N1CCN(c2ccc(NC(=S)NC(=O)COc3ccc(C(C)(C)C)cc3)cc2)CC1,2%,1%,4µM*,-24%,5%
Nc1c(S(=O)(=O)O)cc(Nc2ccc(Nc3nc(Cl)nc(Nc4ccc(S(=O)(=O)O)cc4)n3)c(S(=O)(=O)O)c2)c2c1C(=O)c1ccccc1C2=O,?,?,4µM*,2.8µM*[quencher],10µM*
COc1ccc(-n2sc3c(c2=S)-c2cc(OC)ccc2NC3(C)C)cc1,-17%[46.1 µM],1%,?,7.9µM*[quencher],?
COC(=O)NC(c1cccs1)C(C(C)=O)C(=O)OC (stereo unspecified),.,.,11%[11.5 µM],8%[11.6 µM],0%[11.6 µM]
COc1ccc(/C=C(/C#N)c2nc(-c3ccc(Br)cc3)cs2)cc1,.,.,?,-23%,?
Cc1ccc(NC(=O)C(C)Sc2nc(=O)cc(N)n2-c2cccc(C)c2)cc1 (stereo unspecified),.,.,-7%,-15%,-4%
[O-]/[N+](=C/c1ccc(F)cc1)c1ccc(Cl)cc1,0%[46.1 µM],-4%,32µM*,-24%,?
COc1cccc(CNCc2c(C(=O)O)c(C)n(Cc3ccc(F)cc3Cl)c2C)c1OC,.,.,-13%,-2%,7%
O=C(O)c1ccc2cc(-c3ccc(O)c(C45CC6CC(CC(C6)C4)C5)c3)ccc2c1,.,-1%,28µM*,?,?
Cc1ccc(-n2c(C)cc(/C=N/Nc3ccc([N+](=O)[O-])cn3)c2C)cc1,-9%[46.1 µM],-6%,2µM*,?,6%
CN1CCN(C2=C(NS(=O)(=O)c3cccs3)C(=O)c3ccccc3C2=O)CC1,-50%,.,?,-10%,-19%
Cc1cc(F)ccc1S(=O)(=O)Nc1ccccc1C(=O)Nc1ccccc1-c1nc2ccccc2[nH]1,?,0%,8%,?,13µM*
O=C(NCCc1ccccc1)c1ccc(=O)oc1,-6%[46.1 µM],-1%,-3%,-4%,-2%
COc1cc(N/N=C(\C)c2ccc(O)c(C)c2)nc(-c2ccccc2)n1,?,3%,?,8.9µM*[quencher],?
c1ccc2nc(-c3ccc4c(c3)OCO4)ccc2c1,10%,-26%,?,-7%,2%
